# Experimental data: PubChem BioAssay (Tox21)
# Calls of active or inactive are those of the source. Calls come from the whole dose curve.
# Molecular target: Acetylcholinesterase (Homo sapiens) (UniProt P22303)
# Experiment: Acetylcholinesterase (AChE) small molecule antagonists: enzyme-based qHTS assay (AID 1347397); note: nearly all actives have a fitted effect of over 55% in size
# Conditions: Potency: AChE enzyme activity inhibition; outcome: AChE enzyme activity inhibition; series mostly up to 115 µM; activity change, negative = inhibition: at the top concentration
# How it was run: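 In this quantitative HTS, compounds from the Tox21 10K collection were preincubated 30 min at ambient temperature with recombinant human AChE dispensed at 50 mU/mL. Hydrolysis of acetylthiocholine was then followed for 10 min by DTNB colour development.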
# % is set by controls: 0 for no effect and ±100 for the full control effect; potency is the fitted concentration of half-maximal effect.
# Sequence of Acetylcholinesterase (Homo sapiens) (P22303 whole entry, looked up): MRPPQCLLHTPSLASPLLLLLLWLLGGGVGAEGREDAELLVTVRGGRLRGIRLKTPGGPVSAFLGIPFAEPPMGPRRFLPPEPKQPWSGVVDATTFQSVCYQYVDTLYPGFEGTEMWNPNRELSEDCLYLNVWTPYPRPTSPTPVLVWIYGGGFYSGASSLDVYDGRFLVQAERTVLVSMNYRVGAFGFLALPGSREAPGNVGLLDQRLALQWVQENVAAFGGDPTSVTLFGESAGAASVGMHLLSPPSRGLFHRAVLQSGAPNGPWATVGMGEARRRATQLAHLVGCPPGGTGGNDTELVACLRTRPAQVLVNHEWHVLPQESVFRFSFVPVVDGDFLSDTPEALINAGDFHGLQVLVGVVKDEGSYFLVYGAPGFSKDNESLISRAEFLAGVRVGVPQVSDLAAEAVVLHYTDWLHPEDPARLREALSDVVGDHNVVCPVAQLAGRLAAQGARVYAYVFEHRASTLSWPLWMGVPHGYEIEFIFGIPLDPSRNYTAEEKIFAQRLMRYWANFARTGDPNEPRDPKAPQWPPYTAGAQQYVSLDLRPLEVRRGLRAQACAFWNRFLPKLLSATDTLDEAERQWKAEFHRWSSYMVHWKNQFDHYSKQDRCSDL
Compound,"activity change, negative = inhibition",Potency,outcome
OCCCC1CCCCC1,0.0687% (inactive),–,–
NCC1CCCC(CN)C1 (centres undefined),-0.657% (inactive),–,–
COc1cc(C(C)C)ccc1C,1.63% [at 23.6 µM] (inactive),–,–
O=C(O)c1cc(=O)c2ccccc2o1,1.67% [at 53 µM] (inactive),–,–
CCC(=O)C(=O)CC,0.689% (inactive),–,–
c1csc(SSc2cccs2)c1,-1.1% (inactive),–,–
CC(C)(C)c1cc(C=O)cc(C(C)(C)C)c1O,2.02% [at 53 µM] (inactive),–,–
Clc1cc(Cl)c(Cl)nc1Cl,0.818% (inactive),–,–
COc1cc(N)ccc1C,0% (inactive),–,–
Cc1cc(CC(=O)O)c(C)n1-c1ccc(Cl)cc1,-1.02% [at 53 µM] (inactive),–,–
CCCCCCCCCOC(=O)c1ccccc1C(=O)OCCCCCCCCC,-3.68% (inactive),–,–
COc1cc(C=C2CCC/C(=C\c3ccc(O)c(OC)c3)C2=O)ccc1O,-9.08% [at 53 µM] (inactive),–,–
CN(C)C(=O)Nc1ccc(Oc2ccc(Cl)cc2)cc1,-0.903% (inactive),–,–
CCCCC(=O)O[C@]1(C(=O)CO)[C@H](C)C[C@H]2[C@@H]3CCC4=CC(=O)C=C[C@]4(C)[C@@]3(F)[C@@H](O)C[C@@]21C,-0.693% [at 53 µM] (inactive),–,–
NC(=O)c1ccncc1,0.562% (inactive),–,–
CC(=O)N[C@@H](CCC(=O)O)C(=O)O,0.584% [at 53 µM] (inactive),–,–
CO[Si](CCCCl)(OC)OC,2.43% (inactive),–,–
OC(C#CCN1CCCC1)(c1ccccc1)c1ccccc1,0.248% [at 53 µM] (inactive),–,–
C=C(C)CCCC,1.17% (inactive),–,–
O=CNc1ccccc1,-0.292% (inactive),–,–

Compound,"activity change, negative = inhibition",Potency,outcome
O=S(=O)(O)c1cc(I)c(O)c2ncccc12,2.76% [at 53 µM] (inactive),–,–
O=C(Nc1ccc(Oc2ccc(Cl)cc2)c(Cl)c1)c1cc(I)cc(I)c1O,-8.92% [at 53 µM] (inactive),–,–
CCN(CC)CC(=O)OCC(=O)[C@@]1(O)CC[C@H]2[C@@H]3CCC4=CC(=O)CC[C@]4(C)[C@H]3[C@@H](O)C[C@@]21C,-0.328% [at 53 µM] (inactive),–,–
CC(C)(C)OC(=O)c1ccccc1C(=O)O,0.481% (inactive),–,–
O=c1cccccc1O,0.152% (inactive),–,–
CCO[Si](CCC1CCC2OC2C1)(OCC)OCC (centres undefined),0.92% (inactive),–,–
C=C(C)C(=O)NCCCN(C)C,0.0111% (inactive),–,–
COC(=O)C1=C(C)NC(C)=C(C(=O)OC(C)(C)CN(C)CCC(c2ccccc2)c2ccccc2)C1c1cccc([N+](=O)[O-])c1 (centres undefined),0% [at 53 µM] (inactive),–,–
CC1COc2c(N3CCN(C)CC3)c(F)cc3c(=O)c(C(=O)O)cn1c23 (centres undefined),-0.817% [at 53 µM] (inactive),–,–
Oc1cccc2c(O)cccc12,-1.5% (inactive),–,–
O=C1CC[C@@H](C(=O)O)N1,2.2% [at 53 µM] (inactive),–,–
CC(=O)NO,-1.08% [at 53 µM] (inactive),–,–
O=S(=O)(O)c1ccc(Nc2nc(Nc3ccc(/C=C/c4ccc(Nc5nc(Nc6ccc(S(=O)(=O)O)cc6)nc(N(CCO)CCO)n5)cc4S(=O)(=O)O)c(S(=O)(=O)O)c3)nc(N(CCO)CCO)n2)cc1,3.26% [at 53 µM] (inactive),–,–
CCCCOC(=O)/C=C\C(=O)OCCCC,-0.0013% (inactive),–,–
Cc1ccc(=O)n(-c2ccccc2)c1,1.25% [at 53 µM] (inactive),–,–
CCCCCCCC/C=C\CCCCCCCC(=O)N(C)CC(=O)O,–,63.3 µM (active),–
CNCCCC1c2ccccc2C=Cc2ccccc21,–,–,inactive
Cc1ccc(O)cn1,0.409% (inactive),–,–
O=C(O)CNC(=O)c1ccccc1I,2.15% [at 53 µM] (inactive),–,–
